# Screening data from PubChem.
# eIF4E 4G PPI – eIF4E/eIF4G interaction inhibition in translation initiation; P63073+Q04637; inhibition, % at 21.7 µM; TR-FRET eIF4E-eIF4GI(517-606) binding, 2 h; 220,000 tested, 0.37% active;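 also: 0% = full FRET control wells and 100% = background wells lacking eIF4GI fragment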
# Mcl1 Bid PPI – Mcl-1/Bid interaction inhibition; 220,000 tested, 0.97% active; inhibition, % at 21.7 µM; TR-FRET Mcl-1/Bid-Dy647 peptide binding, 1536-well;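 active = compounds that cut the binding signal by more than half at the single screening dose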;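 also: His-tagged Mcl-1 with europium anti-His antibody binding Bid BH3 peptide; 0% = Mcl-1 plus peptide wells and 100% = peptide-only wells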
# 14-3-3 Bad PPI – disrupts binding of bovine 14-3-3 zeta to phospho-Bad peptide. 220,000 tested, 0.71% active. inhibition, % at 21.7 µM. P63103. AID 781. TR-FRET 14-3-3zeta/Dy647-pBad peptide displacement, 1 h;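 active = inhibition above about 70%, limit read from the data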;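 also: 0% = full 14-3-3 plus peptide FRET controls and 100% = background without 14-3-3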
# Mcl1-Noxa inh – disrupts binding of human Mcl-1 to Noxa peptide | TR-FRET Mcl-1/Noxa peptide binding, 2 h | inhibition, % at 21.7 µM | 220,000 tested, 1.5% active | AID 1022;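 active = compounds that cut the protein-peptide binding signal by more than 50% relative to plate controls in a single-dose test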;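 also: His-tagged Mcl-1 with rhodamine Noxa BH3 peptide and terbium anti-His antibody; 0% = Mcl-1 plus Noxa peptide wells and 100% = peptide-only wells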
# NCF1 inh – p47phox (human) inhibition; 220,000 tested, 0.53% active; p47phox/p22phox peptide binding, fluorescence polarization, 2 h; inhibition, % at 24.7 µM; P14598;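 also: 0% = p47phox with labelled peptide and 100% = labelled peptide alone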
# Bim-Mcl-1 – human Bim-Mcl-1 interaction inhibition. Q07820. Bead-based flow cytometry, Bim peptide-Mcl-1 binding. inhibition, % at 10 µM. 190,000 tested, 0.1% active; in the data active = inhibition above about 40%;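 also: 0% = no compound tracer wells and 100% = peptide blocker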
# Active calls of the source: *; · = no result shown; [ ] = another dose, or the depositor's remark. A selection: hits, their analogues and other compounds. The true share with any hit is near 3.3%.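 The calls were made as follows, unless noted: active = inhibition above about 30% (limit read from the data); inactive = the rest.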
SMILES,eIF4E 4G PPI,Mcl1 Bid PPI,14-3-3 Bad PPI,Mcl1-Noxa inh,NCF1 inh,Bim-Mcl-1
Cc1ccc(OCC(=O)N/N=C/c2cccn2C)cc1,0,-27,70*,11,1,0
CC(C)(C)OC(=O)N[C@@H](Cc1ccccc1)C(=O)NCC1CCC(C(=O)O)CC1 (some centres undefined),-3,-2,5,6,-11,·
CCCC(=O)NCc1ccc2c(c1)cc(C)n2C,2,-53,-20,-5,7,0
CN=c1scc(-c2ccccc2F)n1/N=C/c1ccc[nH]1,8,-3,-11,24,-3,-4
Cc1ccc2nc(NC(=O)c3cccc(-c4cc5ccccc5oc4=O)c3)sc2c1,-25,75*,59,32,23,-1
C/C(=N\n1cnnc1)c1ccc(C#N)cc1,0,-6,-11,-8,-3,3
O=C(CSc1ccccn1)N1CCc2ccccc21,1,-6,27,12,0,-1
O=C(Nc1nc2ccccc2s1)C1CCN(S(=O)(=O)c2cc([N+](=O)[O-])ccc2Cl)CC1,13,-45,40,48,-3,·
Cc1c(NC(=O)c2ncn[nH]2)cccc1-c1nc2ccccc2s1,1,-22,-1,6,-28,-6
COc1cccc(CNc2ccc(F)c(Cl)c2)c1,3,2,78*,24,-18,0
COc1cc(CNCCCN2CCOCC2)cc(Br)c1OCC(=O)N1CCCCC1,2,4,46,13,-14,3
N#C/C(=C\c1ccc(O)c([N+](=O)[O-])c1)c1nc2ccccc2s1,12,16,41,66*,-60,1
CCOC(=O)CCNCc1ccc(OC)c(OC)c1,-3,-3,5,54*,-3,·
CC(O)[C@H]1CNC(=O)C(=O)N1CC(C)(C)C (some centres undefined),-6,-23,1,14,-3,·
c1ccc(C(CN2CCOCC2)c2ccccc2)cc1,1,45,84*,13,6,0
COc1ccc(CC(=O)Nc2nnc(C(C)C)s2)cc1,47*,-11,-12,-5,-11,2
COc1ccc([N+](=O)[O-])c(OC)c1C(=O)NC(=O)Nc1c(F)cc(F)cc1F,0,-4,2,12,1,·
O=C1NCCN1C(=O)N(c1ccccc1)c1ccccc1,-10,-25,-3,-14,6,56*
COc1ccc(/C=N/NS(=O)(=O)c2ccccc2)cc1OC(=O)c1ccc(C)cc1,-7,86*,-5,23,-14,0
CN1CCC(NC(=S)Nc2cccc([N+](=O)[O-])c2)CC1,0,-58,-15,-4,1,-3
CSC1=C(C#N)C(=O)NC(c2ccc(Cl)cc2)S1 (centres undefined),-2,-45,2,10,-4,·
CC(C)c1ccc(S(=O)(=O)/N=C2/C=C(Sc3ncn[nH]3)C(=O)c3ccccc32)cc1,21,49,79*[fluorescence artefact?],105*,50*,27
C=CCOc1c2ccc(C(=O)NCc3ccc(OC)cc3)cc2nn1C,8,-16,4,-3,5,-2
CC(=O)NC(=S)Nc1ccc(NC(=O)c2cccnc2Cl)cc1,-10,-35,-1,13,-11,·
CO/N=C/c1cccn1-c1nccc(OC)c1C#N,2,-26,-7,5,4,0
SMILES,eIF4E 4G PPI,Mcl1 Bid PPI,14-3-3 Bad PPI,Mcl1-Noxa inh,NCF1 inh,Bim-Mcl-1
O=c1cc(CO)oc(C(Nc2ccccn2)c2ccsc2)c1O (centres undefined),3,6,-4,48,-10,-2
COc1ccc2c(CC(=O)Nc3ccc(OC)nc3)coc2c1,0,-23,-10,-8,35*,0
CCOc1cc(/C=C2/C(=N)N3C=CSC3=NC2=O)ccc1OCCCOc1ccccc1C,-16,57*,8,35,-24,0
COc1cc(NC(=O)C2CCN(S(=O)(=O)c3cccc4nonc34)CC2)cc(OC)c1,5,81*,-11,10,-9,3
O=C(NCC1CC1)c1ccc(Nc2nc3ccc(Br)cc3[nH]2)cc1,2,13,35,52*,7,0
CN1CC(=O)N(CC(=O)N2CCC(Cc3ccccc3)CC2)C1=O,2,-15,-3,-5,0,0
Cn1c(N)c(C(=O)COC(=O)c2cc(C(F)(F)F)nc3ccccc23)c(=O)n(Cc2ccccc2)c1=O,3,2,4,10,-79,-2
c1coc(-c2nnc3sc(Cc4cccs4)nn23)c1,14,-25,-14,39,-16,-2
CC(C)Sc1nc(N)c2c3c(sc2n1)CN(C)CC3,-3,-14,8,58*,-10,-2
CC(=O)N(C1=C(Cl)C(=O)c2ccccc2C1=O)C1CCCCC1,2,-20,-3,91*,13,·
O=c1ccc(Oc2nc(N3CCCCC3)nc(N3CCCCC3)n2)n[nH]1,1,-41,74*,4,-1,1
Cc1cc(C)c2nc(C(F)(F)F)nc(N3CC(C)OC(C)C3)c2c1 (centres undefined),5,-12,23,-7,45*,-6
Cc1ccc(-n2c(Cc3noc4ccccc34)n[nH]c2=S)cc1,2,-51,-3,17,-6,-5
O=C(Cn1[nH]c(=O)c2ccccc2c1=O)OCC(=O)N1CCCc2ccccc21,-9,-11,27,9,-19,1
CC(C)N1C(=O)/C(=C\c2nc3ccccc3c(=O)[nH]2)c2ccccc21,6,70*,50,55*,-1,-1
CCOC(=O)c1nnn2c1nc(Nc1cccc(C(F)(F)F)c1)c1ccccc12,-3,5,8,0,-10,·
O=c1[nH]c2ccc(S(=O)(=O)NCc3ccccc3)cc2[nH]1,2,-15,-7,3,-8,-2
Nc1nc2c(c(=O)[nH]1)C(c1cccc3ccccc13)C1=C(N2)c2ccccc2C1=O (centres undefined),2,14,4,94*,-16,4
Cc1nn(-c2ccc(Cl)c(Cl)c2)c(C)c1C(=O)O,3,-10,-5,-3,-2,54*
O=C(CN1C(=O)c2ccccc2C1=O)OCC(=O)N1CCc2ccccc2C1,0,-43,-6,1,-13,-8
O=C(COC(=O)c1ccc(CO)cc1)NCc1cccs1,15,-11,-7,7,-8,-6
O=C(NCc1ccco1)c1sc(=S)n2c1[nH]c(=O)c1ccccc12,4,-30,43,73*,-42,-2
CC(C)c1ccc(S(=O)(=O)N2CCN(CCC(=O)Nc3ccc(N(C)C)cc3)CC2)cc1,8,-33,-3,72*,-8,0
